Data published in PubChem BioAssay (NCI).
About 83,000 compounds went through this panel and 20% of them were active in at least one assay; those are over-represented in the sample as a whole.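 Plates (96-well) were seeded with cells, treated with compound at one concentration, and incubated for 48 hours before percent growth was determined.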 Active and inactive are the calls of the source. Rule for the calls: active = growth percent below 10; inactive = the rest.

Assays:
Test in all cases: NCI-60 one-dose screen, 48 h (100 = growth as untreated, 0 = no growth, -100 = all killed)
[1] = tested on: HCT-15 colon; details: 10 µM unless noted
[2] = tested on: HT29 colon; details: 10 µM unless noted
[3] = tested on: SNB-75 CNS; details: 10 µM unless noted
[4] = tested on: SNB-19 CNS; details: 10 µM unless noted
[5] = tested on: U251 CNS; details: 10 µM unless noted
[6] = tested on: PC-3 prostate; details: 10 µM unless noted
[7] = tested on: SK-MEL-5 melanoma; details: 10 µM unless noted
[8] = tested on: UACC-62 melanoma; details: 10 µM unless noted
[9] = tested on: LOX IMVI melanoma; details: 10 µM unless noted
[10] = tested on: SK-MEL-28 melanoma; details: 10 µM unless noted
[11] = tested on: SK-MEL-2 melanoma; details: 10 µM unless noted
[12] = tested on: EKVX NSCLC; details: 10 µM unless noted
[13] = tested on: SN12C renal; details: 10 µM unless noted
[14] = tested on: UO-31 renal; details: 10 µM unless noted
[15] = tested on: TK-10 renal; details: 10 µM unless noted
[16] = tested on: CAKI-1 renal; details: 10 µM unless noted
[17] = tested on: A498 renal; details: 10 µM
[18] = tested on: HL-60(TB) leukemia; details: 10 µM unless noted
[19] = tested on: CCRF-CEM leukemia; details: 10 µM unless noted
[20] = tested on: ACHN renal; details: 10 µM unless noted

Measured: growth

CCC[CH2][Sn]([CH2]CCC)([CH2]CCC)[O]c1ccc(Cl)cc1Cl
active: [1] -62.5% | [2] -52.3% | [3] -93.6% | [4] -81% | [5] -74% | [6] -70% | [7] -99.8% | [8] -88.4% | [9] -81.4% | [10] -96.9% | [11] -66.9% | [12] -51.7% | [13] -69% | [14] -85.3% | [15] -91.7% | [16] -56.6% | [17] -98.1% | [18] -23.9%

Clc1ccc(CSC(Cn2ccnc2)c2ccc(Cl)cc2Cl)cc1 (stereo unspecified)
active: [7] -9.89% | [14] 4.12% | [18] -11.6%
inactive: [1] 29% | [2] 30.5% | [3] 57.9% | [4] 47.3% | [5] 27.8% | [6] 15% | [8] 29.5% | [9] 18% | [10] 62.3% | [11] 34.1% | [12] 31.7% | [13] 38.5% | [15] 32.3% | [16] 20.8% | [17] 49.2% | [19] 20%

Cc1ccc(Nc2nc3c(s2)C2=CC[C@@H]4[C@H](CC[C@]5(C)C(=O)CC[C@@H]45)[C@@]2(C)CC3)cc1
active: [19] 7.68%
inactive: [1] 17% | [2] 15% | [3] 28.7% | [4] 55.4% | [5] 33.4% | [6] 33% | [7] 56.6% | [8] 68.3% | [9] 21.3% | [10] 37.6% | [11] 46.3% | [12] 56.7% | [13] 60% | [14] 48.3% | [15] 53.5% | [16] 34.3% | [17] 51.3% | [18] 34%

Brc1ccc2c(c1)c(-c1nc(-c3c[nH]c4ncccc34)cs1)cn2CCN1CCCCC1
inactive: [1] 20.8% | [2] 27.4% | [3] 67.7% | [4] 90% | [5] 42% | [6] 51.4% | [7] 68.2% | [8] 78.2% | [9] 65.4% | [10] 106% | [11] 82.7% | [12] 66.9% | [13] 80% | [14] 44.8% | [15] 81.5% | [17] 95.7% | [18] 66% | [19] 50.8%

COc1cc(C=C2c3ccccc3C(=O)c3ccccc32)ccc1OCCCCOc1cc2c(cc1OC)C(=O)N1CCCC1C=N2 (stereo unspecified)
active: [1] -75.6% | [2] -64.6% | [3] -90.9% | [4] -89.2% | [5] -100% | [6] -45.9% | [7] -92.4% | [8] -90.1% | [9] -100% | [10] -82.8% | [11] -79.6% | [12] -49.8% | [13] -68.6% | [14] -96% | [15] -70.2% | [16] -75.5% | [17] -78.6% | [18] -21.3% | [19] -24%

CC[C@H](C)[C@H](NC(=O)c1nccn1C)C(=O)N(C)[C@H](C[C@@H](OC(C)=O)c1nc(C(=O)N[C@@H](Cc2ccccc2)C[C@H](C)C(=O)OC)cs1)C(C)C
inactive: [1] 10.5% | [3] 15.8% | [4] 37.3% | [6] 25.2% | [8] 55.7% | [9] 17.6% | [10] 51.2% | [11] 28.5% | [12] 52.8% | [13] 40.2% | [14] 47.3% | [15] 41.9% | [16] 33.8% | [19] 15.9%
active: [2] -6.75% | [5] 9.94% | [7] -0.799% | [17] -9.78% | [18] -43.5%

CCCOC(=O)N[C@H]1CCc2c(Br)c(OC)c(OC)c(OC)c2-c2ccc(SC)c(=O)cc21
inactive: [2] 12.2% | [3] 19.6% | [4] 23.1% | [5] 17.6% | [6] 21.1% | [8] 17.8% | [10] 64.7% | [11] 34.2% | [12] 40.3% | [13] 14.1% | [14] 20.7% | [15] 43% | [16] 11.2%
active: [1] 7.9% | [7] -29.9% | [9] 8.1% | [18] -25.7% | [19] 5.05%

CN(C)C(=O)Oc1ccccc1
inactive: [1] 98.1% | [2] 118% | [3] 89.1% | [4] 115% | [5] 103% | [6] 94.8% | [7] 113% | [8] 109% | [9] 92.4% | [10] 111% | [11] 108% | [12] 104% | [13] 106% | [14] 103% | [15] 107% | [20] 101% | [18] 94.5% | [19] 104%

CCOP(=O)(NC[C@H]1O[C@](O)(CO)[C@@H](O)[C@@H]1O)OCC
inactive: [1] 100% | [2] 96.2% | [3] 80.2% | [4] 97% | [5] 101% | [6] 85.9% | [7] 96.5% | [8] 99.8% | [9] 92.8% | [10] 116% | [11] 98.4% | [12] 91.4% | [13] 100% | [14] 69.9% | [15] 97.2% | [20] 103% | [19] 101%

COc1cc(NCCCN=C(N)N)c2ncccc2c1
active: [13] 2.57%
inactive: [1] 98.6% | [2] 83.9% | [3] 73.4% | [4] 81.8% | [5] 58.5% | [6] 83.7% | [7] 72.1% | [8] 90.3% | [9] 104% | [10] 99.6% | [11] 27.8% | [12] 70.6% | [14] 89.4% | [15] 80% | [16] 97.9% | [17] 73.6% | [19] 95.8%

CCOC(=O)N[C@H]1CCc2c(Br)c(OC)c(OC)c(OC)c2-c2ccc(SC)c(=O)cc21
active: [1] 8.88% | [7] -23.4% | [9] 9.29% | [16] 3.95% | [18] -39.9% | [19] 1.82%
inactive: [2] 13.1% | [3] 17.2% | [4] 28.7% | [5] 19.7% | [6] 24.2% | [8] 38.7% | [10] 56.8% | [11] 43.5% | [12] 45.4% | [13] 24.3% | [14] 27.3% | [15] 42.1%

O=C(Nc1ccc(Br)cc1)c1cc(Br)cc(Br)c1O
active: [1] -14.6% | [3] -10.5% | [5] 6.11% | [6] 9.67% | [7] -71% | [8] -14.2% | [9] -7.5% | [11] -21.8% | [13] -2.01% | [14] 4.99% | [16] -6.11%
inactive: [2] 23.5% | [4] 11% | [10] 33.7% | [12] 10.7% | [15] 14.6% | [17] 32.2% | [18] 84.3% | [19] 13.5%

Cc1cc(C)cc(Nc2nc3c(s2)CC[C@@]2(C)C3=CC[C@@H]3[C@@H]2CC[C@]2(C)C(=O)CC[C@@H]32)c1
inactive: [1] 19.1% | [2] 12.3% | [3] 70.5% | [4] 60.1% | [5] 46.6% | [6] 33.1% | [7] 91.6% | [8] 52.9% | [10] 59.1% | [11] 54.9% | [12] 89.4% | [13] 54.2% | [14] 59.4% | [15] 77.6% | [16] 47.4% | [17] 78% | [18] 57.6%
active: [9] 4.43% | [19] 3.37%

CC[C@H](C)[C@H](NC(=O)c1cccn1C)C(=O)N(C)[C@H](C[C@@H](OC(C)=O)c1nc(C(=O)N[C@@H](Cc2ccccc2)C[C@H](C)C(=O)OC)cs1)C(C)C
inactive: [1] 12% | [3] 33.4% | [4] 35.4% | [5] 12.3% | [6] 21.2% | [8] 40.4% | [9] 15.2% | [10] 68.8% | [11] 20.4% | [12] 54.3% | [13] 24.2% | [14] 38.9% | [15] 27.5% | [16] 25.1% | [19] 18.7%
active: [2] -18.1% | [7] -29.1% | [17] -2.8% | [18] -36.7%

Clc1ccc(COC(Cn2ccnc2)c2ccc(Cl)cc2Cl)cc1 (stereo unspecified)
active: [18] -40.2%
inactive: [1] 53% | [2] 43.6% | [3] 93.3% | [4] 78% | [5] 64.4% | [6] 21.1% | [7] 49.5% | [8] 52.6% | [9] 31.6% | [10] 83.9% | [11] 68.9% | [12] 30.7% | [13] 68.4% | [14] 20.7% | [15] 62% | [16] 21.4% | [17] 43.4% | [19] 30.6%

C/C(=C\c1ccn(-c2ccc(N)c(F)c2)n1)[C@@H]1C[C@@H]2O[C@]2(C)CCC[C@H](C)[C@H](O)[C@@H](C)C(=O)C(C)(C)[C@@H](O)CC(=O)O1
active: [3] -16.9% | [18] 5.44%
inactive: [1] 11.4% | [2] 14.9% | [4] 38.4% | [5] 24% | [6] 14.7% | [7] 14.7% | [8] 21.7% | [9] 32.4% | [10] 58.3% | [11] 23.2% | [12] 42.2% | [13] 35.7% | [14] 36.9% | [15] 44.6% | [16] 37.5% | [17] 13% | [19] 12.1%
